Some test systems named below: DU-145 prostate; K-562 leukemia; MALME-3M melanoma; MDA-MB-231 breast; RXF 393 renal; SF-268 CNS; SF-295 CNS; SF-539 CNS; UACC-257 melanoma; HCT-15 colon; HT29 colon; SNB-75 CNS; SNB-19 CNS; U251 CNS; PC-3 prostate; SK-MEL-5 melanoma; UACC-62 melanoma; LOX IMVI melanoma; SK-MEL-28 melanoma.
Holding throughout (test): NCI-60 one-dose screen, 48 h (100 = growth as untreated, 0 = no growth, -100 = all killed)
Common to all, as to conditions: 10 µM unless noted

The panel holds about 83,000 compounds, 20% with a hit somewhere; the sample as a whole holds those more often.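 Cell lines were cultured in 96-well plates, exposed to a single compound concentration, and assessed for percent growth 48 hours later.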 Unmarked numbers belong to inactive results. Activity calls are given as the source filed them. The calls were made as follows: active = growth percent below 10; inactive = the rest.

On to `Cc1ccnc(Nc2ccc([N+](=O)[O-])c(NCCN3CCOCC3)n2)c1`, for which the growth with DU-145 prostate was 10.1%; in the test with K-562 leukemia it was 6.76% (active); with MALME-3M melanoma, 89.3%; with MDA-MB-231 breast, 42.4%; with RXF 393 renal, 70.4%; in the test on SF-268 CNS, 31.9%. Moreover, the growth was 35.8% with SF-295 CNS; 6.71% (active) with SF-539 CNS; 86.2% in the test on UACC-257 melanoma; 8.47% (active) with HCT-15 colon; 10.9% in the test with HT29 colon; 56.8% in the test with SNB-75 CNS. The growth in the test with SNB-19 CNS is 58.3%; with U251 CNS, 23.2%; in the test with PC-3 prostate, 12.2%; in the test with SK-MEL-5 melanoma it was -3.36% (active); in the test with UACC-62 melanoma, 37.3%; with LOX IMVI melanoma, 22.8%. Also, in the test with SK-MEL-28 melanoma, the growth is 72%.
For the molecule `CN(CCCNC(=O)Cc1ccc2ccc3cccc4ccc1c2c34)CCCNc1cc(-c2ccc3ccccc3c2)nc2ccccc12`, the growth with DU-145 prostate was -90.7% (active); in the test with K-562 leukemia it was -82.8% (active); with MALME-3M melanoma, -57.7% (active); with MDA-MB-231 breast, -75.2% (active); in the test with RXF 393 renal, -24.1% (active); in the test on SF-268 CNS, -77.6% (active). The growth was -36% (active) with SF-295 CNS; -96.1% (active) with SF-539 CNS; -70% (active) in the test on UACC-257 melanoma; -69% (active) with HCT-15 colon; -80.8% (active) with HT29 colon; -94.6% (active) in the test with SNB-75 CNS. Further, the growth with SNB-19 CNS is -82.8% (active); in the test on U251 CNS it was -49.3% (active); in the test on PC-3 prostate, -87.5% (active); with SK-MEL-5 melanoma, -93.1% (active); with UACC-62 melanoma, -51.6% (active); in the test on LOX IMVI melanoma it was -54% (active). Further, in the test on SK-MEL-28 melanoma, the growth was -85.7% (active).
As for `OCCNCCNC(Cc1ccc(Cl)cc1)c1ccccc1` (stereo not given), the growth with DU-145 prostate is 99.7%; in the test with K-562 leukemia, 88.5%; with MALME-3M melanoma, 107%; in the test with MDA-MB-231 breast it was 75.7%; in the test on RXF 393 renal, 84.5%; in the test on SF-268 CNS, 88.8%. The growth in the test on SF-295 CNS was 92.2%; in the test with SF-539 CNS, 72.9%; in the test with UACC-257 melanoma it was 104%; in the test with HCT-15 colon, 93.3%; in the test on HT29 colon, 59.9%; in the test with SNB-75 CNS it was 72.8%. Further, the growth with SNB-19 CNS was 96.9%; in the test on U251 CNS, 94.2%; in the test on PC-3 prostate it was 55.3%; in the test with SK-MEL-5 melanoma, 95.2%; with UACC-62 melanoma it was 59.7%; in the test with LOX IMVI melanoma, 83.8%. Moreover, the growth in the test on SK-MEL-28 melanoma is 81.5%.
Turning to `Cc1nc2c(c(=O)[nH]1)C(c1ccccc1)c1ccc3ccccc3c1O2` (stereo not given), the growth was 56.2% with DU-145 prostate; 11.9% with K-562 leukemia; 60.9% in the test on MALME-3M melanoma; 46.6% in the test with MDA-MB-231 breast; 27.6% with RXF 393 renal; 38.2% in the test on SF-268 CNS. In addition, the growth with SF-295 CNS was 22.8%; in the test with SF-539 CNS, 14.5%; in the test with UACC-257 melanoma, 34.5%; with HCT-15 colon, 23.4%; in the test on HT29 colon, 84.5%; in the test with SNB-75 CNS it was 13.1%. Moreover, the growth is 30.8% with SNB-19 CNS; 26.1% in the test with U251 CNS; 19.7% in the test on PC-3 prostate; 36.8% in the test on SK-MEL-5 melanoma; 30.4% in the test with UACC-62 melanoma; 35.2% in the test on LOX IMVI melanoma. Further, the growth with SK-MEL-28 melanoma was 57.7%.
As for `O=C1/C=C/[C@@H](O)[C@@H]2C[C@@H](O)C[C@H]2/C=C/CCC[C@@H](O)CCO1`, the growth with DU-145 prostate was 105%; in the test with K-562 leukemia, 105%; in the test on MALME-3M melanoma it was 60.9%; in the test on MDA-MB-231 breast it was 113%; in the test on RXF 393 renal, 52.4%; with SF-268 CNS, 85.6%. In addition, the growth in the test on SF-295 CNS was 89.2%; in the test on SF-539 CNS, 101%; with UACC-257 melanoma, 49.3%; in the test with HCT-15 colon, 107%; in the test with HT29 colon it was 91.6%; in the test on SNB-75 CNS it was 41.2%. Also, the growth in the test with SNB-19 CNS is 104%; in the test with U251 CNS it was 92.3%; in the test on PC-3 prostate it was 90.6%; with SK-MEL-5 melanoma, 22.9%; with UACC-62 melanoma it was 110%; with LOX IMVI melanoma it was 94.7%. The growth in the test with SK-MEL-28 melanoma was 28.7%.
